Data as given in PubChem BioAssay AID720690 (Broad Institute, 2013).
Potency and affinity values are given separately. Activity calls are given as the source filed them.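 Rule for the calls: active = every repeat run showing a signal drop whose fitted half-maximal concentration is at most twice the top tested concentration; inconclusive = repeat runs disagree, or flat partial drop, or poor fit; inactive = the rest.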

Test: general mammalian cell viability loss – activator set, cherry-pick, cytotoxicity control for miR-122 modulator project, dose response (AID 720690);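 note: 0% = neutral control wells and -100% = MG132 cytotoxic control wells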
Settings: HEK293T viability, CellTiter-Glo luminescence, 48 h; series mostly up to 26 µM; activity change, negative = cytotoxicity: at the top concentration

SMILES | activity change, negative = cytotoxicity
CC(C)NC(=O)N1[C@H](CO)[C@@H](c2ccccc2)[C@@H]1CN(C)C(=O)c1cccnc1 | -0.275% (inactive)
CNC(=O)c1nc(C)n(-c2cc(Cl)cc(Cl)c2)n1 | 17.7% (inactive)
CNC(=O)C[C@H]1CC[C@@H]2[C@H](COc3ccc(NC(=O)c4ccc(OC)cc4)cc3C(=O)N2C)O1 | -9.74% (inactive)
CN1C(=O)c2cc(NS(C)(=O)=O)ccc2OC[C@@H]2O[C@H](CC(=O)O)CC[C@H]21 | -4.45% [at 23.5 µM] (inactive)
Cc1ccc(-n2c(Cc3ccccc3)n[nH]c2=S)cc1 | 13.4% (inactive)
Cn1c(NC(=O)c2ccco2)c(-c2ccccc2Cl)c(=O)c2ccccc21 | -9.64% (inactive)
O=C(c1cccnc1)N1C[C@H]2[C@@H](c3ccccc31)[C@H](CO)N2C(=O)C1CCCC1 | -16.5% [at 23.5 µM] (inactive)
CCCNC(=O)Nc1ccc2c(c1)C(=O)N(C)[C@@H]1CC[C@@H](CC(=O)NCC3CCCCC3)O[C@@H]1CO2 | 2.63% (inactive)
OCc1ccc(-c2nn(Cc3ccccc3)c3ccccc23)o1 | -14.7% (inactive)
CC(C)C(=O)Nc1ccc2c(c1)C(=O)N(C)[C@@H]1CC[C@@H](CC(=O)N[C@H](C)c3ccccc3)O[C@@H]1CO2 | -3.75% [at 23.5 µM] (inactive)
CN1C(=O)c2cc(NS(=O)(=O)c3ccc(Cl)cc3)ccc2OC[C@H]2O[C@H](CC(=O)N3CCc4ccccc4C3)CC[C@@H]21 | -15.6% (inactive)
CC(C)NC(=O)Nc1ccc2c(c1)C(=O)N(C)[C@@H]1CC[C@H](CC(=O)NCC(F)(F)F)O[C@H]1CO2 | 6.41% (inactive)
COCCN(C[C@@H]1[C@@H](c2ccccc2)[C@H](CO)N1C(=O)C1CC1)C(C)=O | -9.14% (inactive)
CCN(C[C@H]1[C@@H](c2ccccc2)[C@@H](CO)N1C(=O)COC)S(C)(=O)=O | -9.87% (inactive)
